# Source: PubChem BioAssay (EPA / NIEHS)
# Several values for one entry are separate records, joined by “and”; a condition that tells them apart may be missing. Identical values can stand only once. Inconclusive results are not listed. The source holds several records for some structures; these can differ, active in one and inactive in another. Activity calls are given as the source filed them. The calls were made as follows: active = hit-call score of the fitted dose curve at least 0.9, where 1 is the maximum; inconclusive = response in the unintended direction; inactive = score below 0.9.
# Biological target: guinea pig Sigma Receptor, Non-selective Binding, SIGMAR1 (gene 100135589) (UniProt Q60492)
# Sequence (Q60492 whole entry, looked up): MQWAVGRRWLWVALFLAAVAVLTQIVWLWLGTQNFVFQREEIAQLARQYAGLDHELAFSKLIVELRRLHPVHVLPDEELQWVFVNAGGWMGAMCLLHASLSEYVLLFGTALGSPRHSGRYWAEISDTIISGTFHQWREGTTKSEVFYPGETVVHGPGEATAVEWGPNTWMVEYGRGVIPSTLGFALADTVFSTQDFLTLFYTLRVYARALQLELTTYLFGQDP
# Test: NVS_OR_gSIGMA_NonSelective: NovaScreen (NVS) Nuclear Receptor Binding Assay for guinea pig Sigma Receptor, Non-selective Binding (AID 2283367)
# How it was run: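 Membranes from guinea pig brain incubated with radioligand and test chemical for 1 h, then filtered and scintillation-counted. Duplicate primary testing at 25 uM, with concentration-series follow-up for actives.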
SMILES,AC50,outcome
COP(=S)(OC)Oc1ccc(SC)c(C)c1,11.2 µM (active),–
CCCN(CCOc1c(Cl)cc(Cl)cc1Cl)C(=O)n1ccnc1,8.36 µM (active),–
O=C(O)COc1ccc(Cl)cc1Cl,–,inactive
CC(C)(C)C(O)/C(=C\c1ccc(Cl)cc1Cl)n1cncn1 (centres undefined),1.25 µM (active),–
COc1nn(CSP(=S)(OC)OC)c(=O)s1,10.7 µM (active),–
CC[C@H](C)[C@H]1O[C@]2(C=C[C@@H]1C)C[C@@H]1C[C@@H](C/C=C(\C)[C@@H](O[C@H]3C[C@H](OC)[C@@H](O[C@H]4C[C@H](OC)[C@@H](O)[C@H](C)O4)[C@H](C)O3)[C@@H](C)/C=C/C=C3\CO[C@@H]4[C@H](O)C(C)=C[C@@H](C(=O)O1)[C@]34O)O2 (tested in a mixture with another compound),–,inactive
COP(=S)(OC)Oc1ccc([N+](=O)[O-])cc1,4.69 µM (active),–

# System: guinea pig Dopamine Transporter (DAT), gene 100714898
# Test: NVS_TR_gDAT: NovaScreen (NVS) Transporter Assay for guinea pig Dopamine Transporter (DAT) (AID 2283369);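 also: active compounds lower bound radioligand signal relative to DMSO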
# How it was run: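 Cell-free striatal membrane prep (guinea pig), 2 h exposure, filtration + scintillation readout of radioligand binding. Single-point 25 uM duplicate; actives rerun singleton, top conc 50 uM.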
SMILES,outcome,AC50
CCCN(CCC)c1c([N+](=O)[O-])cc(C(F)(F)F)cc1[N+](=O)[O-],inactive,–
CCCN(CCOc1c(Cl)cc(Cl)cc1Cl)C(=O)n1ccnc1,–,6.57 µM (active)
O=S1OCC2C(CO1)C1(Cl)C(Cl)=C(Cl)C2(Cl)C1(Cl)Cl (centres undefined),–,17.7 µM (active)
ClC1C(Cl)C(Cl)C(Cl)C(Cl)C1Cl (centres undefined),–,9.83 µM (active) and 3.74 µM (active)
Oc1ccc(Cl)cc1Cc1ccccc1,inactive,12.8 µM (active) [middle of 5 runs]
COP(=S)(OC)Oc1ccc([N+](=O)[O-])cc1,–,20.1 µM (active)
CC(C)(C)C(O)C(Oc1ccc(Cl)cc1)n1cncn1 (centres undefined),–,1.08 µM (active) and 1.75 µM (active) and 869 nM (active)
Oc1cc(Cl)ccc1Oc1ccc(Cl)cc1Cl,–,25.5 µM (active) and 25 µM (active)
CC(C)OC(=O)Nc1cccc(Cl)c1,inactive,–

# Biological target: Peroxisome proliferator-activated receptor gamma (Homo sapiens) (UniProt P37231)
# Sequence (P37231 whole entry, looked up): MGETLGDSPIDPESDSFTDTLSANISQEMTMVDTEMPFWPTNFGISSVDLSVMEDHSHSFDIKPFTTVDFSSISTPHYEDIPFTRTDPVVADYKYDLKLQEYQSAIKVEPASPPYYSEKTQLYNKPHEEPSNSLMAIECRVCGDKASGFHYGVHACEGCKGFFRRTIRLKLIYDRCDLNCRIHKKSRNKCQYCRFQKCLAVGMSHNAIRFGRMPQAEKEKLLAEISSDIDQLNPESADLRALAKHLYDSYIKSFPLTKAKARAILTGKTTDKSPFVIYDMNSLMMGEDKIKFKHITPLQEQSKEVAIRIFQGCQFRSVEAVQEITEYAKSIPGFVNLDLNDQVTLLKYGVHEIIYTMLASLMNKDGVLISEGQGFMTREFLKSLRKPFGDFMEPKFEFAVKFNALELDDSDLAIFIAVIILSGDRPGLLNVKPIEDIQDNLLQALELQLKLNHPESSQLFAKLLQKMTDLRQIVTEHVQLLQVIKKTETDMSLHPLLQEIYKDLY
# Test: NVS_NR_hPPARg: NovaScreen (NVS) Nuclear Receptor Binding Assay for human Peroxisome Proliferator-activated Receptor gamma (PPARg) (AID 2283370)
# How it was run: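 FP read-out, 2 h post-dose, cell-free extracted receptor protein. Signal loss vs DMSO negative control = binding activity. Single-conc duplicate HTS at 25 uM; concentration-response follow-up for actives.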
SMILES,outcome,AC50
O=C(O)CCCOc1ccc(Cl)cc1Cl,inactive,–
O=C1c2ccccc2C(=O)N1SC(Cl)(Cl)Cl,inactive,–
CCCN(CCOc1c(Cl)cc(Cl)cc1Cl)C(=O)n1ccnc1,inactive,–
N#Cc1c(Cl)c(Cl)c(Cl)c(C#N)c1Cl,–,0.495 µM (active)
COC(=O)c1ccccc1CS(=O)(=O)NC(=O)Nc1nc(OC)cc(OC)n1,inactive,–
CC(C)(C)C(O)/C(=C\c1ccc(Cl)cc1Cl)n1cncn1 (centres undefined),inactive,–
O=S(=O)(O)C(F)(F)C(F)(F)C(F)(F)C(F)(F)C(F)(F)C(F)(F)C(F)(F)C(F)(F)F,–,16.9 µM (active) [middle of 6 runs]
CCOc1nc(NC)nc(NC(=O)NS(=O)(=O)c2ccccc2C(=O)OC)n1,inactive,–
CC1(c2ccc(Oc3ccccc3)cc2)OC(=O)N(Nc2ccccc2)C1=O (centres undefined),inactive,–
O=S1OCC2C(CO1)C1(Cl)C(Cl)=C(Cl)C2(Cl)C1(Cl)Cl (centres undefined),inactive,–
COP(=O)(OC)OC=C(Cl)Cl,–,6.97 µM (active)
COc1nn(CSP(=S)(OC)OC)c(=O)s1,inactive,–
CNC(=O)CSP(=S)(OC)OC,inactive,–
O=[N+]([O-])/N=C1\NCCN1Cc1ccc(Cl)nc1,inactive,–
Oc1ccc(Cl)cc1Cc1ccccc1,inactive,–
CC[C@H](C)[C@H]1O[C@]2(C=C[C@@H]1C)C[C@@H]1C[C@@H](C/C=C(\C)[C@@H](O[C@H]3C[C@H](OC)[C@@H](O[C@H]4C[C@H](OC)[C@@H](O)[C@H](C)O4)[C@H](C)O3)[C@@H](C)/C=C/C=C3\CO[C@@H]4[C@H](O)C(C)=C[C@@H](C(=O)O1)[C@]34O)O2 (tested in a mixture with another compound),inactive,–
O=[N+]([O-])c1c(Cl)c(Cl)c(Cl)c(Cl)c1Cl,–,38.1 µM (active)
CC(C)(C)C(O)C(Oc1ccc(Cl)cc1)n1cncn1 (centres undefined),inactive,–
CC1(C)C(C=C(Cl)Cl)C1C(=O)OC(C#N)c1ccc(F)c(Oc2ccccc2)c1 (centres undefined),inactive,–
Oc1cc(Cl)ccc1Oc1ccc(Cl)cc1Cl,inactive,11.6 µM (active) and 16.2 µM (active) and 6.67 µM (active)
CCC(C)Nc1c([N+](=O)[O-])cc(C(C)(C)C)cc1[N+](=O)[O-] (centres undefined),inactive,–
